Measured values taken from PubChem BioAssay (NCATS).
Records with an inconclusive call do not appear. Activity calls are given as the source filed them. Calls come from the whole dose curve; as a rule, active = well fitted cell-killing curve with a large enough effect; inconclusive = small, poorly fitted or top-dose-only effect, or effect the other way; inactive = flat fitted curve, though single readings scatter.

What was measured:
Test in all cases: Primary qHTS to identify gynecologic anti-cancer compounds using libraries of approved drugs and bioactive compounds (AID 1345084); note: nearly all actives have a fitted effect of over 55% in size
C33A = settings: Gynecologic cancer cell panel viability, ATPlite luminescence, 48 h; series mostly up to 57.5 µM
Procedure, shortened: (§1)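 Cell viability after 48 h drug treatment, ATPlite luminescence readout; five doses.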

CASKI = settings: Gynecologic cancer cell panel viability, ATPlite luminescence, 48 h; series mostly up to 57.5 µM
Procedure, shortened: as §1

Es-2 = settings: Gynecologic cancer cell panel viability, ATPlite luminescence, 48 h; series mostly up to 57.5 µM
Procedure, shortened: as §1

HeLa = settings: Gynecologic cancer cell panel viability, ATPlite luminescence, 48 h; series mostly up to 57.5 µM
Procedure, shortened: as §1

Hek293T = settings: Gynecologic cancer cell panel viability, ATPlite luminescence, 48 h, control line for the selectivity index; series mostly up to 57.5 µM
Procedure, shortened: as §1

JEG-3 = settings: Gynecologic cancer cell panel viability, ATPlite luminescence, 48 h; series mostly up to 57.5 µM
Procedure, shortened: as §1

OV90 = settings: Gynecologic cancer cell panel viability, ATPlite luminescence, 48 h; series mostly up to 57.5 µM
Procedure, shortened: as §1

PA-1 = settings: Gynecologic cancer cell panel viability, ATPlite luminescence, 48 h; series mostly up to 57.5 µM
Procedure, shortened: as §1

SKOV3 = settings: Gynecologic cancer cell panel viability, ATPlite luminescence, 48 h; series mostly up to 57.5 µM
Procedure, shortened: as §1

Tov-21-G = settings: Gynecologic cancer cell panel viability, ATPlite luminescence, 48 h; series mostly up to 57.5 µM
Procedure, shortened: as §1

Tov112D = settings: Gynecologic cancer cell panel viability, ATPlite luminescence, 48 h; series mostly up to 57.5 µM
Procedure, shortened: as §1
% is set by controls: 0 for no effect and ±100 for the full control effect.

CC1OC2OC(=O)C3(C)CC4=C(CO)C5=C(CC(=O)C4(C)C(C1=O)C23)C(C)(C)OC(=O)C5 (centres undefined)
inactive: Potency (C33A) | Potency (CASKI) | Potency (Es-2) | Potency (HeLa) | Potency (Hek293T) | Potency (JEG-3) | Potency (OV90) | Potency (PA-1) | Potency (SKOV3) | Potency (Tov-21-G) | Potency (Tov112D)

CC(C)(O)C1CCC(C)(C2CCC3(C)C4CCC5C(C)(C(=O)OC6OC(CO)C(O)C(O)C6O)C(O)CC(O)C56CC46CCC23C)O1 (centres undefined)
inactive: Potency (C33A) | Potency (CASKI) | Potency (Es-2) | Potency (HeLa) | Potency (Hek293T) | Potency (JEG-3) | Potency (OV90) | Potency (PA-1) | Potency (SKOV3) | Potency (Tov-21-G) | Potency (Tov112D)

C[C@@H]1CC[C@]2(C(=O)OC3OC(CO)C(O)C(O)C3O)CC[C@]3(C)C(=CCC4[C@@]5(C)CC[C@H](O)[C@](C)(C(=O)O)C5CC[C@]43C)C2[C@]1(C)O (some centres undefined)
inactive: Potency (C33A) | Potency (CASKI) | Potency (Es-2) | Potency (HeLa) | Potency (Hek293T) | Potency (JEG-3) | Potency (OV90) | Potency (PA-1) | Potency (SKOV3) | Potency (Tov-21-G) | Potency (Tov112D)

CCc1cc(CN2CC(C(=O)O)C2)sc1-c1noc(-c2ccc(Oc3ccccc3)cc2)n1
inactive: Potency (C33A) | Potency (CASKI) | Potency (Es-2) | Potency (HeLa) | Potency (Hek293T) | Potency (JEG-3) | Potency (OV90) | Potency (PA-1) | Potency (SKOV3) | Potency (Tov-21-G) | Potency (Tov112D)

O=C1CCC(=O)N(O)CCCCCNC(=O)CCC(=O)N(O)CCOCCNC(=O)CCC(=O)N(O)CCCCCN1
inactive: Potency (C33A) | Potency (CASKI) | Potency (Es-2) | Potency (HeLa) | Potency (Hek293T) | Potency (JEG-3) | Potency (OV90) | Potency (PA-1) | Potency (SKOV3) | Potency (Tov-21-G) | Potency (Tov112D)

CC(C)=CCC/C(C)=C/CC/C(C)=C/COC1OC(COC2OCC(OC3OCC(O)C(O)C3O)C(O)C2O)C(O)C(OC2OC(C)C(OC3OC(C)C(OC4OCC(OC5OC(C)C(O)C(O)C5O)C(O)C4O)C(O)C3O)C(O)C2O)C1O (centres undefined)
inactive: activity change, negative = cytotoxicity (C33A) 4.68% [at 6.55 µM] | activity change, negative = cytotoxicity (CASKI) -7.12% [at 6.55 µM] | activity change, negative = cytotoxicity (Es-2) -6.21% [at 6.55 µM] | activity change, negative = cytotoxicity (HeLa) -2.03% [at 6.55 µM] | activity change, negative = cytotoxicity (Hek293T) -3.08% [at 6.55 µM] | activity change, negative = cytotoxicity (JEG-3) -0.54% [at 6.55 µM] | activity change, negative = cytotoxicity (OV90) -9.19% [at 6.55 µM] | activity change, negative = cytotoxicity (PA-1) -4.48% [at 6.55 µM] | activity change, negative = cytotoxicity (SKOV3) -3.45% [at 6.55 µM] | activity change, negative = cytotoxicity (Tov-21-G) -0.577% [at 6.55 µM] | activity change, negative = cytotoxicity (Tov112D) -7.57% [at 6.55 µM]

C[C@@H]1O[C@@H](O[C@H]2[C@H](O)[C@@H](O)[C@H](OC[C@H]3O[C@@H](OC(=O)[C@]45CCC(C)(C)C[C@H]4C4=CCC6[C@@]7(C)CC[C@H](O[C@@H]8OC[C@H](O)[C@H](O[C@@H]9O[C@H](CO)[C@@H](O)[C@H](O)[C@H]9O)[C@H]8O)[C@@](C)(CO)C7CC[C@@]6(C)[C@]4(C)CC5)[C@H](O)[C@@H](O)[C@@H]3O)O[C@@H]2CO)[C@H](O)[C@H](O)[C@H]1O (some centres undefined)
inactive: activity change, negative = cytotoxicity (C33A) 0.512% [at 6.55 µM] | activity change, negative = cytotoxicity (CASKI) -0.125% [at 6.55 µM] | activity change, negative = cytotoxicity (Es-2) -1.94% [at 6.55 µM] | activity change, negative = cytotoxicity (HeLa) 8.6% [at 6.55 µM] | activity change, negative = cytotoxicity (Hek293T) -5.57% [at 6.55 µM] | activity change, negative = cytotoxicity (JEG-3) 16.9% [at 6.55 µM] | activity change, negative = cytotoxicity (OV90) 13.6% [at 6.55 µM] | activity change, negative = cytotoxicity (PA-1) 8.25% [at 6.55 µM] | activity change, negative = cytotoxicity (SKOV3) 11.5% [at 6.55 µM] | activity change, negative = cytotoxicity (Tov-21-G) 8.55% [at 6.55 µM] | activity change, negative = cytotoxicity (Tov112D) -0.716% [at 6.55 µM]

CC1=CC(=O)CC(C)(C)[C@H]1/C=C/C(CO)O[C@@H]1O[C@H](CO)[C@@H](O)[C@H](O)[C@H]1O (some centres undefined)
inactive: Potency (C33A) | Potency (CASKI) | Potency (Es-2) | Potency (HeLa) | Potency (Hek293T) | Potency (JEG-3) | Potency (OV90) | Potency (PA-1) | Potency (SKOV3) | Potency (Tov-21-G) | Potency (Tov112D)

CCc1c(C)nc2c(-c3cnn(-c4cc(CO)ccn4)c3)c[nH]n2c1=O
inactive: Potency (C33A) | Potency (CASKI) | Potency (Es-2) | Potency (HeLa) | Potency (Hek293T) | Potency (JEG-3) | Potency (OV90) | Potency (PA-1) | Potency (SKOV3) | Potency (Tov-21-G) | Potency (Tov112D)

C[C@H](Nc1ncnc2nc[nH]c12)c1cc2ccc(F)cc2nc1-c1ccccn1
inactive: Potency (C33A) | Potency (CASKI) | Potency (Es-2) | Potency (HeLa) | Potency (Hek293T) | Potency (JEG-3) | Potency (OV90) | Potency (PA-1) | Potency (SKOV3) | Potency (Tov-21-G) | Potency (Tov112D)

C=C[C@H]1[C@H](O[C@@H]2O[C@H](CO)[C@@H](O)[C@H](O)[C@H]2O)OC=C(C(=O)OC)[C@H]1C/C=C(/C=O)[C@@H]1C(C(=O)OC)=CO[C@@H](O[C@@H]2O[C@H](CO)[C@@H](O)[C@H](O)[C@H]2O)[C@@H]1C=C
inactive: Potency (C33A) | Potency (CASKI) | Potency (Es-2) | Potency (HeLa) | Potency (Hek293T) | Potency (JEG-3) | Potency (OV90) | Potency (PA-1) | Potency (SKOV3) | Potency (Tov-21-G) | Potency (Tov112D)

Cc1cc(OCc2nc(-c3ccccc3Cl)cs2)ccc1OCC(=O)O
inactive: Potency (C33A) | Potency (CASKI) | Potency (Es-2) | Potency (HeLa) | Potency (Hek293T) | Potency (JEG-3) | Potency (OV90) | Potency (PA-1) | Potency (SKOV3) | Potency (Tov-21-G) | Potency (Tov112D)

COC(=O)C1=CO[C@@H](O[C@@H]2O[C@H](CO)[C@@H](O)[C@H](O)[C@H]2O)[C@@H]2C(CO)=CC[C@]12O
inactive: Potency (C33A) | Potency (CASKI) | Potency (Es-2) | Potency (HeLa) | Potency (Hek293T) | Potency (JEG-3) | Potency (OV90) | Potency (PA-1) | Potency (SKOV3) | Potency (Tov-21-G) | Potency (Tov112D)

Cc1noc(=O)c2ccc(NC(=O)C(O)(CC(C)(C)c3cccc4c3OCC4)C(F)(F)F)cc12 (centres undefined)
inactive: Potency (C33A) | Potency (CASKI) | Potency (Es-2) | Potency (HeLa) | Potency (Hek293T) | Potency (JEG-3) | Potency (OV90) | Potency (PA-1) | Potency (SKOV3) | Potency (Tov-21-G) | Potency (Tov112D)
